Data reported in PubChem BioAssay AID1508642 (National Center for Advancing Translational Sciences (NCATS), 2021).
In all, about 43,000 compounds went through this assay and about 200 (0.47%) were called active. Another 12% or so got no clear call; they are omitted. Calls come from the whole dose curve; as a rule, active = well fitted cell-killing curve with a large enough effect; inconclusive = small, poorly fitted or top-dose-only effect, or effect the other way; inactive = flat fitted curve, though single readings scatter. The entries come from a sample that favours actives as a whole.

experiment: Cell viability qHTS assay in S16 Pmp22-F2sN cells; settings: S16 Pmp22-F2sN Schwann cells (luciferase reporters placed in the Pmp22 gene) viability, CellTiter-Glo, 24 h; series mostly up to 57.5 µM; activity change, negative = cytotoxicity: at the top concentration; note: nearly all actives have a fitted effect of over 65% in size
Description: Assay Provider: Jim Inglese Ph.D. National Center for Advancing Translational Science, National Institutes of Health, Rockville, MD CMT is a heterogeneous group of neurological disorders that affect approximately 1 in 2,500 people. In particular, the most common form of CMT, CMT1A is genetically linked to the duplication of the PMP22 gene which leads to Schwann cell overexpression, thus manifesting itself as a typical case of dose-sensitive diseases. To identify small molecule compounds that can mediate the expression of PMP22 we developed a phenotypic assay screening strategy by utilizing genome editing techniques to construct Schwann cell lines containing novel reporter technology to monitor the transcriptional or translational regulation of PMP22. For high sensitivity we use a bioluminescent reporter system embedded in the 3' UTR of the PMP22 gene (S16(c9) Pmp22-F2sN) to identify compounds that inhibit gene expression. […] We can further discriminate the effect of all transcriptionally active molecules on PMP22 translation or stability with an assay that incorporates a short NLuc peptide (HiBiT) at the C-terminus of expressed PMP22 (S16(f8) PMP22-HiBiT) allowing alpha complementation and luminescence detection of membrane-associated PMP22 protein. These assays were screened against the NCATS Sytravon Library Collection. Miniaturization of these assays to 1536-well plate format for quantitative high throughput screening (qHTS) yielded rich data sets immediately from the qHTS assay (S16(c9) Pmp22-F2sN), when compared with data from a cell viability assay (Cell TiterGlo) to identify compounds that decreased the output signals through cellular toxicity to streamline the selection process of actives for subsequent characterization using the HiBiT assay (S16(f8) PMP22-HiBiT).
Cell viability assay in S16 Pmp22-F2sN cells PROTOCOL TABLE (format as described by Inglese J, Shamu CE and Guy RK. 2007) SEQUENCE No. (e.g., 1, 2, 3, etc.); […] (e.g., Cells, Incubation, Reagent, etc.); VALUE and DESCRIPTION. 1. Cells. Add 500-1,000 cells in 4 uL in growth media (DMEM High Glucose, No Phenol Red media + 10% heat-inactivated FBS + 1% Pen/Strep supplemented media) per well into Greiner 1536-well white/solid bottom high base, TC-treated plates. 2. Compounds. Library compounds and controls added at 23nL per well, transferred by Pin Tool. 3. Incubation. Incubate plates at 37C, 5% CO2, 95% RH for 24 h. 4. Reagent. Add 3uL CellTiter-Glo per well of Greiner 1536-well plates. 5. Incubation. Incubate plates at room temperature for 15 min., protect from light. 6. Detector. FLuc luminescence measured using CCD-based camera (Viewlux). NOTES (numbers refer to Sequence numbers above; values are from representative experiments) 6. Luminescence Read: Clear filter; Exposure = 1 sec, Gain = High, Speed = Slow, Binning = 2X REFERENCES: 1. Inglese J, Shamu CE and Guy RK, Reporting data from high throughput screening of small molecule libraries, Nature Chemical Biology, 2007, 3(8): 438-441. doi.org/10.1038/nchembio0807-438 2. Yasgar A, Shinn P, Jadhav A, Auld DS, Michael S, Zheng W, Austin CP, Inglese J and Simeonov A, Compound Management for Quantitative High-Throughput Screening. J. Assoc. Lab. Auto., 2008, 13: 79-89. doi: 10.1016/j.jala.2007.12.004
% is set by controls: 0 for no effect and ±100 for the full control effect; potency is the fitted concentration of half-maximal effect.

Compound	activity change, negative = cytotoxicity	Potency
CCOc1ccccc1CNCc1c(C(=O)O)c(C)n(Cc2ccc(C)cc2)c1C	-0.973% (inactive)	–
CCCCN(CCCNC(=O)c1cc(Nc2ccccc2OC)nc2ccccc12)c1ccccc1	9.74% (inactive)	–
CCc1nc2cccnc2n1-c1ccc(CC(=O)Nc2c(C)cccc2C)cc1	-4.84% (inactive)	–
CN(CC(=O)Nc1ccccc1F)S(=O)(=O)c1ccc2c(c1)c(=O)n(C)c(=O)n2C	15.6% (inactive)	–
COc1ccc(C2NC(=O)N(C)C3=C2C(=O)N(c2ccc(C(=O)O)cc2)C3)cc1 (configuration not stated)	8.03% (inactive)	–
CCOc1ccccc1NC(=O)Cn1c2ncccc2c(=O)n1-c1ccc(C)c(C)c1	5.55% (inactive)	–
Cc1c(C)n(Cc2ccc(Cl)cc2)c2ccc(C(=O)NCCc3ccc(S(N)(=O)=O)cc3)cc12	-7.69% (inactive)	–
CCc1cccc(NC(=O)CCNS(=O)(=O)c2cccc3nonc23)c1	5.94% (inactive)	–
CCOc1ccc(C2C(C(=O)Nc3ccc(Cl)cc3)=C(C)Nc3nc(C(F)(F)F)nn32)cc1 (configuration not stated)	-26.8% (inactive)	–
O=c1cc(CSc2ncn[nH]2)[nH]c2ccc(F)cc12	0.415% (inactive)	–
COC(=O)c1ccc(NC(=O)CSc2n[nH]c(-c3ccccc3)n2)cc1	13.3% (inactive)	–
COc1ccc(-c2onc(C)c2C)cc1S(=O)(=O)NCc1cccs1	-12.4% (inactive)	–
Cn1c(=O)[nH]c(=O)c2c1nc(NCCc1ccccc1)n2Cc1ccc(F)cc1	-27.5% (inactive)	–
CCCc1cc(=O)n2[nH]c(NCc3ccc(CC)cc3)nc2n1	-6.76% (inactive)	–
CCC(CC)C(=O)N1CCc2cc(OC)c(OC)cc2C1COc1ccc(F)cc1 (configuration not stated)	0.184% (inactive)	–
Cc1ccc(Cn2c(=O)n(Cc3nc(-c4ccccc4)no3)c(=O)c3cc4c(cc32)OCO4)cc1	4.79% (inactive)	–
COc1ccc(-c2nc(CN3CCC(C(=O)NCCN(CC(C)C)CC(C)C)CC3)c(C)o2)cc1OC	-2.77% (inactive)	–
CCc1c(C)sc(NC(=O)C2c3ccccc3Oc3ccccc32)c1C(=O)OC(C)C	0.223% (inactive)	–
CCOc1ccc(OCC)c(NC(=O)CN(c2ccc(C)cc2)S(=O)(=O)c2c(C)n[nH]c2C)c1	9.54% (inactive)	–
CC(=O)c1ccc(NC(=O)CCc2nc(-c3ccc(C)cc3)no2)cc1	-13.9% (inactive)	–
Cc1cccc(Cn2c(CN3CCC(C(=O)NCc4ccccc4Cl)CC3)cc3ccccc32)c1	-11.5% (inactive)	–
Cc1cc(C)c(NC(=O)c2cc3sc(Cl)cc3n2C)c(C)c1	-0.729% (inactive)	–
CCOc1cccc2c1N[C@@H](c1ccc(C(=O)O)cc1)[C@H]1CC=C[C@@H]21	-2.8% (inactive)	–
COc1cc(C(=O)N2CCN(C(=O)COc3cccc(C)c3)CC2)cc(OC)c1OC	8.68% (inactive)	–

Compound	activity change, negative = cytotoxicity	Potency
COc1ccc(-c2onc(C)c2C)cc1S(=O)(=O)NCC1CCN(Cc2cccc(F)c2)CC1	-24.7% (inactive)	–
CSc1oc(-c2cccs2)nc1S(=O)(=O)c1ccc(Br)cc1	-0.0965% (inactive)	–
Cc1cccc(C(=O)N2c3nc(-c4ccco4)nn3C3(CCCCC3)[C@@H]3CCCC[C@@H]32)c1	3.56% (inactive)	–
COc1cc2nc(SCc3ccc(F)cc3)n3nc(CCn4c(C)nc5ccccc54)nc3c2cc1OC	-6.47% (inactive)	–
Cc1ccc(N(CC(=O)NCc2ccc(Cl)cc2)S(=O)(=O)N(C)C)cc1	13.9% (inactive)	–
Cc1ccc(C(=O)Nc2c(C(=O)NC(C)(C)C)oc3ccccc23)cc1	2.59% (inactive)	–
CNC(=O)CN1C(=O)c2cccnc2Sc2ccccc21	0.0311% (inactive)	–
Cc1ccc(-c2nnc(Nc3ccc(OCC(N)=O)cc3)c3ccccc23)cc1S(=O)(=O)NCC1CCCO1 (configuration not stated)	-1.93% (inactive)	–
COc1cccc(CNC(=O)c2ccc3c(c2)N(Cc2ccc(C(F)(F)F)cc2)C(=O)c2ccccc2S3)c1OC	-5.25% (inactive)	–
CC(=O)N1CCCc2cc(S(=O)(=O)N3CCCC(C(=O)NCc4ccc(Cl)cc4)C3)ccc21 (configuration not stated)	-24.1% (inactive)	–
Cc1c(CNC2CCCCC2)c(C(=O)O)c(C)n1Cc1cccc(Cl)c1	22.4% (inactive)	–
CCOc1ccc(N(Cc2ccccc2)C(=O)c2nc(SCC)ncc2Cl)cc1	-13.1% (inactive)	–
O=C(Cn1ncn2nc(-c3cccs3)cc2c1=O)NCc1cccc(Br)c1	-7.84% (inactive)	–
CC(C)(C)c1ccc(S(=O)(=O)N2CCN(C(=O)c3cc(-c4ccc(Br)cc4)n[nH]3)CC2)cc1	2.31% (inactive)	–
O=C(NCCS(=O)(=O)N1CCN(c2ccc(F)cc2)CC1)c1ccccc1Br	-9.89% (inactive)	–
Cc1ccc(NC(=O)Cn2nnc3sc4c(c3c2=O)CCC(C)C4)cc1 (configuration not stated)	10.1% (inactive)	–
CCCNC(=O)C1CCC(Cn2c(=O)c3sccc3n(Cc3ccccc3F)c2=O)CC1 (configuration not stated)	-1.73% (inactive)	–
CCOc1ccc(N(Cc2ccccc2)C(=O)c2nc(S(C)(=O)=O)ncc2Cl)cc1	–	3.55 µM (active)
COc1cc(OC)c(NC(=O)c2cc(S(=O)(=O)N3CCCC3)cn2C)cc1Cl	1.12% (inactive)	–
CCOC(=O)C1CCN(S(=O)(=O)c2ccc3c(c2)N(C)C(=O)CC(=O)N3C)CC1	9.53% (inactive)	–
Cc1cccc(-n2ccnc2SCC(=O)Nc2cccc3ccccc23)c1C	-23% (inactive)	–
CCOC(=O)c1c(NC(=O)/C=C/c2ccc(OC)cc2)sc2c1CCC(C)C2 (configuration not stated)	2.92% (inactive)	–
Cc1ccc(-c2nc(S(=O)(=O)c3ccc(C)cc3)c(N3CCCCCC3)o2)cc1	-18.3% (inactive)	–
